# The panel holds about 83,000 compounds, 20% with a hit somewhere; the sample as a whole holds those more often.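 Activity criterion: percent growth below 10, measured after cells in 96-well plates were exposed to a single compound concentration for 48 hours.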 Unmarked numbers belong to inactive results. Activity calls are given as the source filed them.
# Columns and labels:
# Experiment in all cases: NCI-60 one-dose screen, 48 h (100 = growth as untreated, 0 = no growth, -100 = all killed)
# Conditions in all cases: 10 µM unless noted
# [1] = tested on: SK-MEL-2 melanoma
# [2] = tested on: EKVX NSCLC
# [3] = tested on: SN12C renal
# [4] = tested on: UO-31 renal
# [5] = tested on: TK-10 renal
# [6] = tested on: ACHN renal
# [7] = tested on: CAKI-1 renal
# [8] = tested on: A498 renal
# [9] = tested on: MOLT-4 leukemia
# [10] = tested on: CCRF-CEM leukemia
SMILES,growth [1],growth [2],growth [3],growth [4],growth [5],growth [6],growth [7],growth [8],growth [9],growth [10]
O=C(NC(CSSCC(NC(=O)c1ccccc1)C(=O)O)C(=O)O)c1ccccc1 (centres undefined),97.3%,103%,102%,91.8%,101%,102%,91.6%,86.1%,-1.1% (active),–
COc1cc(-c2n/c(=C\c3c(O)[nH]c4ccc(Cl)cc34)cc3c2=Nc2ccccc2-3)cc(OC)c1OC,36%,38.6%,-27.5% (active),-54.3% (active),-7.12% (active),-44.8% (active),13.2%,52.4%,10.2%,–
CCN(CC)CCN1C(=O)c2c(c(C)c3c(oc4cc(O)ccc43)c2C)C1=O,108%,103%,86.9%,69.2%,-92.3% (active),49.5%,-92.5% (active),101%,-33.6% (active),–
C=C1C(=O)O[C@H]2[C@H]1CC/C(COC(=O)C(=O)c1c[nH]c3ccccc13)=C\CC[C@@]1(C)O[C@@H]21,-57.5% (active),48.2%,-46.7% (active),-93.3% (active),-32.3% (active),-36% (active),-33.8% (active),-17.9% (active),-24.6% (active),–
COC(=O)c1c2c(c[n+]([O-])c1C)C(=O)C=CC2=O,58.5%,101%,59.7%,46.5%,101%,14.2%,62.1%,106%,-17.4% (active),–
N=c1sc(Cc2ccc(Cl)cc2)cn1CC(=O)c1ccc(F)cc1,97.1%,70.5%,87.5%,57.6%,66.9%,47.2%,44.6%,91.1%,71.3%,–
COc1ccc(-c2cc(-c3cc(OC)ccc3OC)nc(SCC(=O)c3ccccc3)c2C#N)cc1,89.6%,100%,93.7%,81.9%,114%,91.6%,–,93.9%,–,111%
C[C@@]1(CCC#N)[C@H]2CC[C@@H]3[C@H]4[C@H](C(=O)/C=C/c5cccnc5)CC[C@]4(C#N)CC[C@@]3(C)[C@]2(C)CC[C@H]1C(=O)/C=C/c1cccnc1,77.7%,98.1%,65.4%,87.3%,101%,56.3%,68.7%,99%,11.7%,–
CCN(CC)c1nc(SCC(=O)Nc2nc3ccc(C)cc3s2)nc(-c2ccccc2)c1C#N,92%,81%,94%,68.8%,94.6%,94.8%,75.4%,81%,79.7%,–
O=C(N/N=C/c1ccncc1)c1ccc(C(F)(F)F)nc1Nc1cccc(C(F)(F)F)c1,-10.9% (active),18.4%,37.7%,8.19% (active),16.8%,17.1%,6.02% (active),35.3%,6.05% (active),–
O=C(O)c1ccc2c(c1Cl)C(=O)c1ccccc1C2=O,70.2%,20.9%,98.8%,93.2%,130%,99.1%,89.4%,111%,78.1%,–
O=c1cc(-c2ccc(Cl)cc2)[nH]c2ccccc12,79.7%,68.3%,96.9%,74.6%,110%,85.6%,73.7%,75.1%,110%,–
Cc1cc(C)c2c(-c3nnc(N)s3)cc(=O)oc2c1,114%,97.2%,99.3%,88%,108%,105%,89.3%,79.9%,106%,–
CCCCCCCCCCN(CCCCCCCCCC)CC(=O)c1ccc2cc(Br)c3ccccc3c2c1,101%,83.5%,81.1%,2.3% (active),79.9%,97.3%,46.3%,53.2%,-39.6% (active),–
N#C/C(=C/C=C/c1cccc(Cl)c1)S(=O)c1ccccc1 (centres undefined),-12.3% (active),-56.3% (active),-55.4% (active),-65.6% (active),-82.5% (active),-82.6% (active),-68.2% (active),-69.9% (active),-0.839% (active),–
COc1ccc2oc3c(C)c4c(c(C)c3c2c1)C(=O)N(Cc1ccccc1)C4=O,105%,92.9%,89.8%,80.7%,120%,88.3%,81.1%,109%,106%,–
COc1nc2c(c(=O)n1C)CN(c1ccccc1)C(=O)CN2C,69.6% [100 µM],58.2% [100 µM],51.3% [100 µM],26% [100 µM],52.3% [100 µM],46.4% [100 µM],61.7% [100 µM],61% [100 µM],40.6% [100 µM],–
Cc1ccc2nc(NC(=O)CSc3nc(Nc4ccc([N+](=O)[O-])cc4)c(C#N)c(-c4ccccc4)n3)sc2c1,104%,91.1%,97.9%,78.8%,101%,90.7%,87.9%,116%,97.8%,–
N#CC1=C(/N=C/c2ccccc2)Oc2c(ccc3ccccc23)C1c1ccccc1 (centres undefined),45.7%,34.6%,37.8%,32%,45.2%,34.3%,24%,16.3%,19.8%,–
COc1ccc(/C=c2\nc3n(-c4ccccc4)c4nc5c6c(sc5c(=N)n4n-3c2=O)CCCC6)cc1,99.4%,67%,86.4%,49.5%,124%,75.1%,72.9%,58.9%,56.3%,–
CN(C)c1ccc(-c2cc(-c3ccc(Nc4nc(Nc5ccc(Cl)cc5)nc(Nc5ccc(Cl)cc5)n4)cc3)no2)cc1,31.6%,41.3%,53.8%,23.5%,48.4%,46.5%,39.7%,67.5%,-24.7% (active),–
CC(=O)N1N=C(c2ccc(Nc3nc(Nc4ccc(F)cc4)nc(Nc4ccc(F)cc4)n3)cc2)CC1c1cccc([N+](=O)[O-])c1 (centres undefined),62.5%,90.2%,98.1%,73%,104%,93%,–,78.9%,–,–
COC(=O)c1c2c(c(C)[n+]([O-])c1C)C(=O)C(NCc1ccc(F)c(Cl)c1)=CC2=O,29.4%,37.8%,-0.149% (active),41.7%,58.8%,30.9%,34%,78%,-19.2% (active),–
Cc1cc[c-]cc1.Fc1c[c-]c(-c2ccccn2)c(F)c1.[Pt+2].c1ccc(P(C[PH+](c2ccccc2)c2ccccc2)c2ccccc2)cc1,4.88% (active),7.66% (active),6.18% (active),11.4%,31.5%,-1.88% (active),0.998% (active),9.17% (active),10.7%,–
O=C(COc1ccc(/C=C2\Oc3ccccc3C2=O)cc1)Nc1nc2ccccc2s1,106%,42.8%,64.4%,-77.2% (active),134%,72.7%,-83% (active),115%,-48.8% (active),–
C=CCn1c(C)nc2cc(Nc3nc(N4CCCC4)nc4ccccc34)ccc21,109%,97.7%,90.3%,68.1%,108%,103%,84.9%,71.4%,49.9%,–
N#Cc1c(N2CCNCC2)nc2sc3cc(Cl)c(Cl)cc3n2c1=N,112%,98.8%,93.2%,80.8%,141%,102%,101%,115%,70.4%,–
c1ccc2c(c1)nc(CN1CCOCC1)n1cc(N3CCCC3)nc21,106%,87.2%,97.7%,75.1%,114%,104%,99.5%,98.7%,99%,–
